# Assay results published in PubChem BioAssay.
# Several values for one entry are separate records, joined by “and”; a condition that tells them apart may be missing. Identical values can stand only once. Activity calls are given as the source filed them.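 How the source made its calls, unless noted: active means normalized viability below 100% at a tested concentration; inactive means the rest.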
# What was measured:
# [1] = stimulators of insulin release from INS-1E, primary screen, cell-based, 5 mM glucose, NPC library (AID 1117329;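 active means compound raises insulin release from rat beta cells at 5 mM glucose, no numeric limit stated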); settings: rat INS-1E insulin secretion, at 10 µM, stronger effect = higher value
# [2] = growth inhibition of GSK3B-pretreated HCT116 cells – cell-based, CellTiter-Glo, 0.2 to 20 µM (AID 1117336;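 active means compounds lowering colon cancer cell viability after pretreatment blocking the GSK3B kinase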); settings: HCT116 viability after GSK3B inhibitor, at 20 µM, stronger effect = higher value
# [3] = inhibition of endothelial tube formation, primary screen, imaging, VEGF stimulated, CD31 staining, tube area, NPC library (AID 1117340;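 active means compound that reduces growth-factor-driven endothelial tube area in a mixed cell culture, no cutoff stated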); settings: VEGF-stimulated ADSC/ECFC co-culture, at 10 µM, stronger effect = higher value
# [4] = GLP1 release stimulators, primary, NCI-H716, NPC library (AID 1117341;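 active means compound raises GLP1 secretion from the human gut endocrine cells, with no numeric limit stated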); settings: NCI-H716 cells, at 10 µM, stronger effect = higher value
# [5] = HCT116 colon cancer cell growth inhibition, primary screen, CellTiter-Glo luminescence, NPC library (AID 1117342;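 active means compounds that lower survival of HCT116 colon cancer cells in the luminescence readout, no numeric limit stated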); settings: at 20 µM (top of the series)
# [6] = reduced SW480 viability measured with CellTiter-Glo, NPC library, primary (AID 1117343;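 active means compounds that lower viability of the colon cancer cells in the luminescence readout, with no numeric limit stated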); settings: CellTiter-Glo luminescence; at 20 µM (top of the series) unless noted
# [7] = NPC library primary testing for decreased DLD-1 cell viability via CellTiter-Glo (AID 1117346;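 active means compounds that lower survival of DLD-1 colon cancer cells in the luminescence readout, no cutoff given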); settings: DLD-1 viability, CellTiter-Glo luminescence; at 20 µM (top of the series)
# [8] = compounds altering Cy5-DNA-NS3h complex signal – biochemical, LOPAC1280, artefact control for HCV NS3 helicase inhibitor project (AID 687037; call rule not given here); settings: Cy5-DNA-NS3h complex fluorescence interference counterscreen
# [9] = Wnt pathway potentiators raising nuclear beta-catenin – imaging, WNT3A-conditioned medium, mouse C2C12, NPC library, primary screen (AID 1117326; in the data active means nuclear beta-catenin stimulation mostly above about 4.2%, no sharp cut-off; inactive means mostly below about 10%); settings: stronger effect = higher value
# [10] = target: 6-phosphogluconate dehydrogenase, decarboxylating (Homo sapiens) (UniProt P52209); test: inhibition of human phosphogluconate dehydrogenase – biochemical, recombinant enzyme, NADPH absorbance, primary screen (AID 1159550;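 active means at least 20% inhibition of 6-phosphogluconate dehydrogenase activity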); settings: recombinant 6PGD, NADPH absorbance 341 nm; at 10 µM; stronger effect = higher value
# Sequence of 6-phosphogluconate dehydrogenase, decarboxylating (Homo sapiens) (P52209 whole entry, looked up): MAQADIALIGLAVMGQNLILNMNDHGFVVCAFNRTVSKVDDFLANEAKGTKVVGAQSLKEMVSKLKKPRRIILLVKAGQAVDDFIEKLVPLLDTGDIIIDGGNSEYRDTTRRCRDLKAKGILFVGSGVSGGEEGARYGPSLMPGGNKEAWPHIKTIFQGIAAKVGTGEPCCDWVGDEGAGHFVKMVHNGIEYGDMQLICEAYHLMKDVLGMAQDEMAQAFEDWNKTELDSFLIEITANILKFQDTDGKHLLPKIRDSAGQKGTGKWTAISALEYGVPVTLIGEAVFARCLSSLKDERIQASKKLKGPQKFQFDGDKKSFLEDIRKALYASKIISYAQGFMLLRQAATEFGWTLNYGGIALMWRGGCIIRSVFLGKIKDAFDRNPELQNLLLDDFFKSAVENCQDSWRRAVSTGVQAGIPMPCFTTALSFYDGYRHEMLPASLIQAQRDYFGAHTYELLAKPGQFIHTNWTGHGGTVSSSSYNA
# [11] = modulation of C. elegans fzo-1 (AID 1259413; call rule not given here;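 further: fzo-1 mutant C. elegans worms in liquid wells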); settings: C. elegans fzo-1 modulator screen, mean read-out; stronger effect = higher value
# [12] = EMT-state selective cytotoxicity in co-culture – imaging, PC-3E GFP, TEM4-18 mCherry, primary screen (AID 1345086;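 active means compounds killing one labelled cell type while sparing the other, by normalised counts and ratio limits, not self-fluorescent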;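 on all read-outs here: cells exposed to compound for 72 h before imaging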;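 on red/green cell ratio (normalised): normalised mesenchymal count divided by normalised epithelial count so high means epithelial killing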); settings: PC-3E GFP / TEM4-18 mCherry co-culture, imaging cell counts, at 1 µM; for red/green cell ratio (normalised): actives lie on both sides, counts scaled to control wells, 1 = unselective
# [13] = blockers of cellular phospholipid synthesis – cell-based, LOPAC library, screen 4, primary screen (AID 1347384; call rule not given here); settings: animal cells, phospholipid biosynthesis inhibition screen; at 10 µM
# [14] = drug combination growth inhibition, ovarian cancer – cell-based, oncology-focused library, rucaparib conditional, profiling panel (AID 1508598); settings: patient-derived ovarian cancer cells, CellTiter-Glo viability, 144 h, stronger effect = lower value
# [15] = target: NAD(+) hydrolase SARM1 (Homo sapiens) (UniProt Q6SZW1); test: blocking NAD cleavage by SARM1 SAM-TIR – cell lysate, NAD-Glo luminescence (AID 1508614;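 active means compound whose remaining NAD level is above about 45 nM, limit read from the data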); settings: SAM-TIR HEK293T lysate NADase, at 1 µM, stronger effect = higher value
# Sequence of NAD(+) hydrolase SARM1 (Homo sapiens) (Q6SZW1 whole entry, looked up, the tested form may be a part): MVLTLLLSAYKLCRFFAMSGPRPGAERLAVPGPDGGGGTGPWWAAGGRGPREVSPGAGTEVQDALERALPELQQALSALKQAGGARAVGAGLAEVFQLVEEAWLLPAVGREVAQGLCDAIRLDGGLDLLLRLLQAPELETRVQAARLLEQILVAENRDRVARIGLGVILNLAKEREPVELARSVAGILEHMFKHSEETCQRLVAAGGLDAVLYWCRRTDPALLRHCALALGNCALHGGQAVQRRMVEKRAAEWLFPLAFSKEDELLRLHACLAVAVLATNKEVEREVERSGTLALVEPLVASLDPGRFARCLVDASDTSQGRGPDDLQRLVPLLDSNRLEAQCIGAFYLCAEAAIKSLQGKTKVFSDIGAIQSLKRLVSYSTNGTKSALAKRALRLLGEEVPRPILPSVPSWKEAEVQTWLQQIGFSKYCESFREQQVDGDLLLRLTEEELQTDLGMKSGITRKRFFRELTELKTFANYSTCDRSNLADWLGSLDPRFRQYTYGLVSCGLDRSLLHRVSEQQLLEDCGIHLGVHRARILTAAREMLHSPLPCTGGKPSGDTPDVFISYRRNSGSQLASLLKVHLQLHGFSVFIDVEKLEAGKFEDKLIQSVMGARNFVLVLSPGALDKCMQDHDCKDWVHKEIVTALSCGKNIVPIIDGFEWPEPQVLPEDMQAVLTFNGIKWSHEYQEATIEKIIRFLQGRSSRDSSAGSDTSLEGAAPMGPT
# [16] = target: Mitogen-activated protein kinase 7 (Homo sapiens) (UniProt Q13164); test: Gal4-ERK5 driven luciferase induction – cell-based, HTS, primary screen (AID 1508626;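 active means luciferase signal above three times the same-plate solvent-only control wells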;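 further: luciferase driven by Gal4-ERK5 fusion binding five Gal4 sites before minimal TATA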); settings: HeLa Gal4-ERK5 transactivation, 18 h, at 5 µM, stronger effect = higher value
# Sequence of Mitogen-activated protein kinase 7 (Homo sapiens) (Q13164 whole entry, looked up, the tested form may be a part): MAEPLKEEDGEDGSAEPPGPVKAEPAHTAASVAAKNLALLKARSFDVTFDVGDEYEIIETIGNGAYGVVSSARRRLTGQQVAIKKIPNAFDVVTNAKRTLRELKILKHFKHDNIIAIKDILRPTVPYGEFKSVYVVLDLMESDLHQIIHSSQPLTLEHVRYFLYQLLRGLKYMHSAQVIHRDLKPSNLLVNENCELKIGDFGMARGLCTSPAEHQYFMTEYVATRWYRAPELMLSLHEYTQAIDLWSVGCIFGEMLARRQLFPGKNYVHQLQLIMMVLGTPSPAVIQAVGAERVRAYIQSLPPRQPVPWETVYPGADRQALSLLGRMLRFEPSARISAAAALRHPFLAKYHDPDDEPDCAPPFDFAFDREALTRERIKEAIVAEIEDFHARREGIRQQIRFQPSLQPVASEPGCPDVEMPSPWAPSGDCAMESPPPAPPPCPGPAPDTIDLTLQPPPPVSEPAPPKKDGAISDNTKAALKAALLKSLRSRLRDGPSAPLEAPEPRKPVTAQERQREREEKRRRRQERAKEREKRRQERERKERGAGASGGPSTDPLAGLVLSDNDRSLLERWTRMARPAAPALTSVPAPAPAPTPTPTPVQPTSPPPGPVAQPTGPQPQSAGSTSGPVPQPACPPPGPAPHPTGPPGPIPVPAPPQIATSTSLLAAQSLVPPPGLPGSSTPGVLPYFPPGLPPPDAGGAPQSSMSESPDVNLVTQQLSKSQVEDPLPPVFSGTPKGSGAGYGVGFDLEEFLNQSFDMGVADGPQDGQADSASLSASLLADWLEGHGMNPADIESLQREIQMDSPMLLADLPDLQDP
# [17] = galactose survival enhancers in mitochondrial complex I cybrids – cell-based, galactose medium, ATP luminescence, primary screen (AID 1645843;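 active means z-score of at least 1.8 in each of two replicates, scored against plate mean and spread of sample wells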;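 further: positive z means more ATP and so rescue of galactose-driven cybrid death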); settings: complex I mutant cybrid cells, 72 h, stronger effect = higher value
# [18] = compounds altering viability of human ES cells (AID 493140; call rule not given here;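 further: cells exposed to compounds for four days before counting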); settings: human embryonic stem cell survival screen; stronger effect = higher value
# [19] = MELAS cybrid and Rieske KO viability enhancers – cell-based, MELAS cybrids, Rieske KO mouse fibroblasts, CellTiter-Glo, primary screen (AID 1508586;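 active means mean z-score across replicates of 1.96 or higher in either the MELAS or the Rieske mutant cell line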;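 further: z relative to plate mean and SD of compound and empty wells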); settings: low glucose
# [20] = measured here: epithelial PC-3E GFP cell survival
# [21] = measured here: mesenchymal TEM4-18 mCherry cell survival
smiles,measurement,setting,value
C[C@@H](c1ncncc1F)C(O)(Cn1cncn1)c1ccc(F)cc1F (some centres undefined),insulin secretion stimulation,[1],3.8% (inactive)
same,viability decrease,[2],-3.3% (inactive)
same,tube area decrease,[3],-5.2% (inactive)
same,GLP1 secretion stimulation,[4],-0.7% (inactive)
same,inhibition of viability,[5],11.9% (inactive)
same,viability decrease (inhibition),[6],4.6% (inactive)
same,viability decrease (inhibition),[7],-4.3% (inactive)
CCCC(CCC)C(=O)O,fluorescence ratio (interference),[8],1 (inactive)
same,nuclear beta-catenin stimulation,[9]; at 10 µM,-1.5% (inactive)
same,nuclear beta-catenin stimulation,"[9]; stimulation, at 2 µM",8.9%
same,viability decrease,[2],4.6% (inactive)
same,inhibition of viability,[5],20.8% (inactive)
same,viability decrease (inhibition),[6],-4.3% (inactive)
same,viability decrease (inhibition),[7],13.5% (inactive)
same,inhibition,[10],13.2% (inactive)
same,mean signal,[11],274 (inactive)
same,red/green cell ratio (normalised),[12],1.21 (inactive)
same,normalised cell number,[12]; [20],0.95
same,normalised cell number,[12]; [21],1.15
same,outcome,[13],inactive
same,viability,"[14]; at 0.000305 µM, OCI-C5x cells, with rucaparib 10 µM, 100% = cells with rucaparib alone",125% (inactive)
same,viability,"[14]; at 0.000305 µM, OCI-C5x cells, without rucaparib",105% (inactive)
same,viability,"[14]; at 0.000305 µM, OCI-P5x cells, with rucaparib 20 µM, 100% = cells with rucaparib alone",129% (inactive)
same,viability,"[14]; at 0.000305 µM, OCI-P5x cells, without rucaparib",126% (inactive)
same,viability,"[14]; at 0.00122 µM, OCI-C5x cells, with rucaparib 10 µM, 100% = cells with rucaparib alone",125% (inactive)
same,viability,"[14]; at 0.00122 µM, OCI-C5x cells, without rucaparib",128% (inactive)
same,viability,"[14]; at 0.00122 µM, OCI-P5x cells, with rucaparib 20 µM, 100% = cells with rucaparib alone",124% (inactive)
same,viability,"[14]; at 0.00122 µM, OCI-P5x cells, without rucaparib",121% (inactive)
same,viability,"[14]; at 0.00488 µM, OCI-C5x cells, with rucaparib 10 µM, 100% = cells with rucaparib alone",113% (inactive)
same,viability,"[14]; at 0.00488 µM, OCI-C5x cells, without rucaparib",115% (inactive)
same,viability,"[14]; at 0.00488 µM, OCI-P5x cells, with rucaparib 20 µM, 100% = cells with rucaparib alone",122% (inactive)
same,viability,"[14]; at 0.00488 µM, OCI-P5x cells, without rucaparib",127% (inactive)
same,viability,"[14]; at 0.0195 µM, OCI-C5x cells, with rucaparib 10 µM, 100% = cells with rucaparib alone",119% (inactive)
same,viability,"[14]; at 0.0195 µM, OCI-C5x cells, without rucaparib",117% (inactive)
same,viability,"[14]; at 0.0195 µM, OCI-P5x cells, with rucaparib 20 µM, 100% = cells with rucaparib alone",123% (inactive)
same,viability,"[14]; at 0.0195 µM, OCI-P5x cells, without rucaparib",123% (inactive)
same,viability,"[14]; at 0.0781 µM, OCI-C5x cells, with rucaparib 10 µM, 100% = cells with rucaparib alone",111% (inactive)
same,viability,"[14]; at 0.0781 µM, OCI-C5x cells, without rucaparib",118% (inactive)
same,viability,"[14]; at 0.0781 µM, OCI-P5x cells, with rucaparib 20 µM, 100% = cells with rucaparib alone",121% (inactive)
same,viability,"[14]; at 0.0781 µM, OCI-P5x cells, without rucaparib",124% (inactive)
same,viability,"[14]; at 0.313 µM, OCI-C5x cells, with rucaparib 10 µM, 100% = cells with rucaparib alone",116% (inactive)
same,viability,"[14]; at 0.313 µM, OCI-C5x cells, without rucaparib",115% (inactive)
same,viability,"[14]; at 0.313 µM, OCI-P5x cells, with rucaparib 20 µM, 100% = cells with rucaparib alone",118% (inactive)
same,viability,"[14]; at 0.313 µM, OCI-P5x cells, without rucaparib",122% (inactive)
same,viability,"[14]; at 1.25 µM, OCI-C5x cells, with rucaparib 10 µM, 100% = cells with rucaparib alone",119% (inactive)
same,viability,"[14]; at 1.25 µM, OCI-C5x cells, without rucaparib",112% (inactive)
same,viability,"[14]; at 1.25 µM, OCI-P5x cells, with rucaparib 20 µM, 100% = cells with rucaparib alone",112% (inactive)
same,viability,"[14]; at 1.25 µM, OCI-P5x cells, without rucaparib",128% (inactive)
same,viability,"[14]; at 5 µM, OCI-C5x cells, with rucaparib 10 µM, 100% = cells with rucaparib alone",115% (inactive)
same,viability,"[14]; at 5 µM, OCI-C5x cells, without rucaparib",116% (inactive)
same,viability,"[14]; at 5 µM, OCI-P5x cells, with rucaparib 20 µM, 100% = cells with rucaparib alone",122% (inactive)
same,viability,"[14]; at 5 µM, OCI-P5x cells, without rucaparib",112% (inactive)
same,remaining NAD,[15],10 nM (inactive)
same,luciferase signal,[16],132 AU (inactive)
same,z-score,[17],0.57 (inactive) and 0.76 (inactive) and 0.71 (inactive)
CC(C)OC(=O)C(C)(C)Oc1ccc(C(=O)c2ccc(Cl)cc2)cc1,survival,[18],16.9 (inactive)
same,fluorescence ratio (interference),[8],1.1 (inactive)
same,nuclear beta-catenin stimulation,[9]; at 10 µM,1.9% (inactive)
same,nuclear beta-catenin stimulation,"[9]; stimulation, at 2 µM",6.9%
same,viability decrease,[2],81.1% (active)
same,inhibition of viability,[5],81.4% (active)
same,viability decrease (inhibition),[6],75.1% (active)
same,viability decrease (inhibition),[7],57.5% (active)
same,inhibition,[10],13.2% (inactive)
same,mean signal,[11],232 (inactive)
same,red/green cell ratio (normalised),[12],1.01 (inactive)
same,normalised cell number,[12]; [20],1
same,normalised cell number,[12]; [21],1
same,outcome,[13],inactive
same,z-score,"[19]; MELAS cybrid survival, CellTiter-Glo 48 h, stronger effect = higher value",0.204 (inactive) and 1.22 (inactive) and 0.396 (inactive)
same,z-score,"[19]; Rieske KO mouse fibroblast survival, CellTiter-Glo 72 h",0.718 and 0.00922 and -0.202
same,remaining NAD,[15],10 nM (inactive)
same,luciferase signal,[16],56 AU (inactive)
same,z-score,[17],-1 (inactive) and -1.21 (inactive) and -1.85 (inactive)
